# Many of the other results were omitted from the sample, so hits are more common in it than they were.
# nsP2pro inh: Primary qHTS for inhibitors of NSP2Pro chikungunya virus (CHIKV) | Polyprotein P1234 (Chikungunya virus (strain S27-African prototype)), Q8JUX6 | FRET peptide cleavage, nsP2pro, fluorescence 1 h | Potency, µM (highest dose often 24.9 µM), for the others: top-dose activity change, negative = inhibition, hits mostly inhibitors | 31,000 tested, 1.1% active | AID 1964107, 2024; note: nearly all actives have a fitted effect of over 60% in size
# Target sequence (Q8JUX6 whole entry, looked up): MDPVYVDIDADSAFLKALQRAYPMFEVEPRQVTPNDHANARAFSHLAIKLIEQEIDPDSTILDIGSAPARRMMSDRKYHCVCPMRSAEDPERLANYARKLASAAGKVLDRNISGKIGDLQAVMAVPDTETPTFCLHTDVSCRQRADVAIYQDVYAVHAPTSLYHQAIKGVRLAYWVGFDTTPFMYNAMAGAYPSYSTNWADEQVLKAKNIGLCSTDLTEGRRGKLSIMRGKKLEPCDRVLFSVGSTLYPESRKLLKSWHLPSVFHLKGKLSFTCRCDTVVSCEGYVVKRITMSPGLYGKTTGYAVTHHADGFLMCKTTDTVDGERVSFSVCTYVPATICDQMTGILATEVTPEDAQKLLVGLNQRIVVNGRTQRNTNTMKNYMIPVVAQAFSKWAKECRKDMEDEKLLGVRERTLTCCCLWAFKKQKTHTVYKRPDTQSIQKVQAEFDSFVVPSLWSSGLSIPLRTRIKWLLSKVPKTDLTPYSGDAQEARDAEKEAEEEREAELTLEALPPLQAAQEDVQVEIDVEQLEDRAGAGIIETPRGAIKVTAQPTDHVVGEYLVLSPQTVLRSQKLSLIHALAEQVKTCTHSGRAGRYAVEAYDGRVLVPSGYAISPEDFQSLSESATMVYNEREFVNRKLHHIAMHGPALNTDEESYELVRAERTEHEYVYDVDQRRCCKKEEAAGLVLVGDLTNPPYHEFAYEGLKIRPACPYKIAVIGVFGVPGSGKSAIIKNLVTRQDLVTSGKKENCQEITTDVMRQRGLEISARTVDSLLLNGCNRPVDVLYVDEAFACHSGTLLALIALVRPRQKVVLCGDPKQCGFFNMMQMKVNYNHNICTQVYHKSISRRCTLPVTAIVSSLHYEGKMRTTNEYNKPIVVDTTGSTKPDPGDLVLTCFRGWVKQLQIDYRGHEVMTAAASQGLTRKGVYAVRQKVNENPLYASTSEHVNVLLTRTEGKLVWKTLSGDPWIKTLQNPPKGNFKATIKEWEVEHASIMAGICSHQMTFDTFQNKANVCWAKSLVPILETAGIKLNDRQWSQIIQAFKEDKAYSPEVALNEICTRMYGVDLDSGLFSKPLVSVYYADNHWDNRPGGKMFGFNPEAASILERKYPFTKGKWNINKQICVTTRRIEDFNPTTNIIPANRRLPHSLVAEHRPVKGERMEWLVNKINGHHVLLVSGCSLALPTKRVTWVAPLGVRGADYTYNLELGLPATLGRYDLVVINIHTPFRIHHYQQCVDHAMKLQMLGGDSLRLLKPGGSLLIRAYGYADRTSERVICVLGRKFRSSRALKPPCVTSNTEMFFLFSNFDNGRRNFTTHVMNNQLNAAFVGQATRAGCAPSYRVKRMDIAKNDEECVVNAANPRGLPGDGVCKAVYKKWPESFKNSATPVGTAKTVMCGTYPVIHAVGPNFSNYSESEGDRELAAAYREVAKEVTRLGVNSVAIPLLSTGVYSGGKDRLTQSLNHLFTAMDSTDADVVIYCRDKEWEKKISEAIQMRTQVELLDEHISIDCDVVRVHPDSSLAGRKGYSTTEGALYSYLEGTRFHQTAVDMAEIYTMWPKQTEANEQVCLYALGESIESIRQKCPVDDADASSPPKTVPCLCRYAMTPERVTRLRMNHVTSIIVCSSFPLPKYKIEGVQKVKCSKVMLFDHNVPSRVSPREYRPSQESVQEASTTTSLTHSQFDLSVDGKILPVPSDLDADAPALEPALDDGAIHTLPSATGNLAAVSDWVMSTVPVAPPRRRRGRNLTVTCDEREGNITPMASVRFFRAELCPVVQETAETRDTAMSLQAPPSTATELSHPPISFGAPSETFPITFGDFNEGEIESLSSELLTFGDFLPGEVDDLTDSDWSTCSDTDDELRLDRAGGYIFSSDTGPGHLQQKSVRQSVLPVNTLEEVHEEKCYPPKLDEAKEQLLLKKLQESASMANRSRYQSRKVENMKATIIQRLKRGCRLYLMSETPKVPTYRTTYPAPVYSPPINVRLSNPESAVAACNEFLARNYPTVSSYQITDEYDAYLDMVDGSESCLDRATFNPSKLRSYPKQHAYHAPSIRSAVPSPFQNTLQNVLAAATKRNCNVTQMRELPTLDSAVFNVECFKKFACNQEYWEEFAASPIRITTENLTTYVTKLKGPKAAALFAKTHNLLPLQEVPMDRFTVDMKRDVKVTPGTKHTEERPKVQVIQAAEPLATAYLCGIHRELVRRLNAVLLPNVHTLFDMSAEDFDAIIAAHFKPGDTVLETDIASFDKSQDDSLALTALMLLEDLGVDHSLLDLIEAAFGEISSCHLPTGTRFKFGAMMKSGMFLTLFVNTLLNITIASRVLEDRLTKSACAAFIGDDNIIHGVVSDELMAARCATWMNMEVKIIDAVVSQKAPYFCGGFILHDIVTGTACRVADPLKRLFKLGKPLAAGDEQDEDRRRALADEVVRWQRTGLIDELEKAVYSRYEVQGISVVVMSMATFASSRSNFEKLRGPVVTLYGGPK
#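 FRET cleavage of 2.5 uM peptide 2 by 150 nM CHIKV protease domain at pH 8.0 (Tris, Tween 20). Compounds at 7 concentrations (up to 25 uM) preincubated 15 min. Fluorescence read after 1 h at room temperature.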
# CHIKV nsP2 cell: Secondary cell base assay for inhibitors of NSP2Pro Chikungunya virus (CHIKV) | shares compounds with nsP2pro inh | AID 1964100, 2024 | cell-based CHIKV nsP2 protease reporter assay | Potency, µM (top dose mostly 51.1 µM), without a hit: at the highest dose activity change, negative = inhibition, usual class: inhibitors | 450 tested, 10% active; note: nearly all actives have a fitted effect of over 70% in size
# CHIKV NSP2 FL: Selectivity profile for inhibitors of NSP2Pro chikungunya virus (CHIKV): Full length NSP2 enzyme counterscreen (CHIKV-NSP2); Potency, µM (highest dose often 50.7 µM), for inactives: top-dose activity change, negative = inhibition, usual class: inhibitors; Full-length CHIKV NSP2 protease enzymatic counterscreen; shares compounds with nsP2pro inh; 410 tested, 39% active; AID 1964101, 2024; note: nearly all actives have a fitted effect of over 65% in size
# Furin counterscr: Selectivity profile for inhibitors of NSP2Pro chikungunya virus (CHIKV): Human furin counterscreen; shares compounds with nsP2pro inh; Recombinant human furin enzymatic counterscreen, fluorogenic substrate; Potency, µM (doses to about 50.6 µM), for the others: at the top dose activity change, negative = inhibition, usual class: inhibitors; 410 tested, 6% active; AID 1964102, 2024
# NS23 peptide cs: Selectivity profile for inhibitors of NSP2Pro chikungunya virus (CHIKV): Endogenous NS2/3 peptide Counterscreen; shares compounds with nsP2pro inh; Purified CHIKV nsP2 protease, endogenous NS2/3 peptide cleavage; Potency, µM (series often up to 51 µM), without a hit: at the top dose activity change, negative = inhibition, usual class: inhibitors; 410 tested, 34% active; note: nearly all actives have a fitted effect of over 55% in size
# Papain cs: Selectivity profile for inhibitors of NSP2Pro chikungunya virus (CHIKV): Papain Counterscreen. purified papain protease activity, enzymatic inhibition. 410 tested, 5% active. Potency, µM (series often up to 51 µM), without a hit: at the highest dose activity change, negative = inhibition, most hits filed as inhibitors. shares compounds with nsP2pro inh
# nsP2pro conf qHTS: Confirmatory qHTS for inhibitors of NSP2Pro chikungunya virus (CHIKV) | Potency, µM (top dose mostly 25.5 µM), for inactives: top-dose activity change, negative = inhibition, actives largely listed as inhibitors | 410 tested, 43% active | CHIKV nsP2 protease enzymatic activity, qHTS | shares compounds with nsP2pro inh; note: nearly all actives have a fitted effect of over 75% in size
# HCV NS3 counter: Selectivity profile for inhibitors of NSP2Pro chikungunya virus (CHIKV): NS34A-HCV Counterscreen; shares compounds with nsP2pro inh; HCV NS3/4A protease biochemical counterscreen; Potency, µM (titrated, usually from 50.9 µM), usual class: inhibitors; 410 tested, 20% active; note: nearly all actives have a fitted effect of over 55% in size
# Numbers without * were called inactive; i = inactive; ? = inconclusive; ! = a repeat was not active; [ ] = remark or other dose. Calls come from the whole dose curve. % is set by controls: 0 for no effect and ±100 for the full control effect; potency is the fitted concentration of half-maximal effect.
SMILES,nsP2pro inh,others
Cc1ccc(OCCn2c(CCNCC3CCCCC3)nc3ccccc32)cc1,-4%,
CC1(C(=O)O)CCCC2(C)C3CC4C5CC3(CCC12)CC45C (stereo not drawn),35%,
CCC(C)C(NC(=O)C(Cc1ccc(O)cc1)NC(=O)C(NC(=O)C(CCCN=C(N)N)NC(=O)C(N)CC(=O)O)C(C)C)C(=O)NC(Cc1cnc[nH]1)C(=O)N1CCCC1C(=O)O (stereo not drawn),-6%,
CCOC(=O)CSc1nc2ccc(NC(=O)c3ccc(Cl)cc3)cc2s1,?,CHIKV nsP2 cell=-7%
CCC(C)/C=C(C)/C=C/C1=CC2=CC(=O)C3(C)OC(C)(O)C(C(=O)OC)C3C2=CO1 (stereo not drawn),?,CHIKV nsP2 cell=-4%[17.6 µM];CHIKV NSP2 FL=-15%[17.3 µM];Furin counterscr=-9%[17.3 µM];NS23 peptide cs=-11%[17.2 µM];Papain cs=4%[17.2 µM];nsP2pro conf qHTS=?;HCV NS3 counter=i
CCCCC1C(=O)N(c2ccccc2)N(c2ccc(O)cc2)C1=O (stereo not drawn),8.8µM*,CHIKV nsP2 cell=?;CHIKV NSP2 FL=21µM*;Furin counterscr=-13%;NS23 peptide cs=6.5µM*;Papain cs=-12%;nsP2pro conf qHTS=8µM*;HCV NS3 counter=i
C#CCOc1cc(C2=Nn3c(nnc3-c3ccc(OCC(C)=O)cc3)SC2)ccc1OC,-1%,
CC(C)Nc1nc(Nc2ccccc2)nc(-c2ccccc2)n1,-5%,
Cc1ccc(S(=O)(=O)/C=C/C#N)cc1,0.88µM*,CHIKV nsP2 cell=?;CHIKV NSP2 FL=0.92µM*;Furin counterscr=5%;NS23 peptide cs=4.6µM*;Papain cs=-5%;nsP2pro conf qHTS=0.28µM*;HCV NS3 counter=i
CN(Cc1ccccc1)C(=O)CC1CCN(C(=O)Cc2ccccc2)C1 (stereo not drawn),6%,
O=C(Nc1ccc(S(=O)(=O)Nc2nccs2)cc1)C1CCC2(CC1)CC2,1%,
CCOC(=O)c1cccc(NC(=O)CCSCCc2ccccn2)c1,-14%,
C=CCc1cc(OC)c(OC(C)C(O)c2ccc(O)c(OC)c2)c(OC)c1 (stereo not drawn),-1%,
C[C@H](N)[C@H](O)c1ccc(O)c(O)c1,?,CHIKV nsP2 cell=-65%;CHIKV NSP2 FL=?;Furin counterscr=-10%[17.3 µM];NS23 peptide cs=9µM*;Papain cs=-9%[17.2 µM];nsP2pro conf qHTS=?;HCV NS3 counter=0.052µM*
COc1ccc(CN2C(=O)COC[C@H]2C(=O)Nc2cc(F)cc(F)c2)cc1OC,4%,
CCOC(=O)C(Cc1cccc(N2CCN(C(=O)OC(C)(C)C)CC2)c1)OC (stereo not drawn),3%,
CC1(C(=O)N2CCC(c3ccccc3)CC2)CCc2cnc(Nc3ccncc3)nc21 (stereo not drawn),i,
CN(C(=O)c1cc2nc(-c3ccco3)cc(C(F)(F)F)n2n1)c1ccc(OC(F)(F)Cl)cc1,-25%,
CCOC(=O)c1ccoc1-c1ccc2ncnc(NCc3ncc[nH]3)c2c1,-1%,
CC=CC1=C(C(=O)O)N2C(=O)[C@@H](NC(=O)[C@H](N)c3ccc(O)cc3)[C@H]2SC1,-8%[10 µM],
CCOC(=O)C1=CN(CC(=O)Nc2ccccc2C(F)(F)F)S(=O)(=O)N=C1C,-7%,
Nc1c(-c2ccccc2)nc(Cl)c2c(O)n[nH]c(=O)c12,9.9µM*,CHIKV nsP2 cell=-2%;CHIKV NSP2 FL=-5%;Furin counterscr=-7%;NS23 peptide cs=i;Papain cs=24%;nsP2pro conf qHTS=-7%;HCV NS3 counter=i
CN1C(=O)N(C[C@H](C(=O)NO)[C@@H](CC2CCCC2)C(=O)N2CCCCC2)C(=O)C1(C)C,-4%,
Cc1cccc(C(=O)Nc2ccc(N3CCC(CCN4CCOCC4)CC3)c(C(=O)O)c2)c1,4.5µM*!,CHIKV nsP2 cell=9%;CHIKV NSP2 FL=-10%;Furin counterscr=3%;NS23 peptide cs=-3%;Papain cs=-3%;nsP2pro conf qHTS=22%;HCV NS3 counter=?

# Assay outcomes from PubChem BioAssay.
